Source: PubChem BioAssay (NCATS)
Records with an inconclusive call do not appear. Activity calls are given as the source filed them. The call rests on the fitted dose curve; in most records, active means well fitted activation curve with a large enough effect; inconclusive means small, poorly fitted or top-dose-only effect; inactive means no such curve, though single readings can be large or run the other way.

Assay: qHTS for Activators of Parkin Expression: LOPAC Validation Assay (FLuc Reporter) (AID 720573)
Details: Cell line, PRKN promoter firefly luciferase reporter, vehicle wells = 0, positive control = 100%; series mostly up to 46.1 µM; activation: at the top concentration
Outline: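 FLuc signal from Parkin-promoter coincidence reporter neuronal cells, normalized to DMSO and positive control (100%). Cells (1,500/well) pre-incubated 24 h, then exposed to LOPAC compounds in 7-point dose response for 24 h at 37 C, 5% CO2.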

Row | SMILES | activation
1 | NC(N)=NC(=O)Cc1c(Cl)cccc1Cl | -1.91% (inactive)
2 | N[C@@H](COP(=O)(O)O)C(=O)O | -0.629% (inactive)
3 | CC(=O)[C@@]1(O)CC[C@H]2[C@@H]3CCC4=CC(=O)CC[C@]4(C)[C@H]3CC[C@@]21C | -6.25% (inactive)
4 | O=C(O)CP(=O)(O)O | -12.7% (inactive)
5 | CNCCC(Oc1ccccc1OC)c1ccccc1 (stereo unspecified) | 0.909% (inactive)
6 | OCCN1CCN(CCCN2c3ccccc3C=Cc3ccccc32)CC1 | -7.54% (inactive)
7 | Cc1ccc(Cl)c(Nc2ccccc2C(=O)O)c1Cl | -15.8% (inactive)
8 | CCN1CCc2nc(N)oc2CC1 | 0.854% (inactive)
9 | CCCN(CCC)C(=O)C(CCC(=O)O)NC(=O)c1ccccc1 (stereo unspecified) | -6.64% (inactive)
10 | O=C(CCCN1CCC(O)(c2cccc(C(F)(F)F)c2)CC1)c1ccc(F)cc1 | -9.67% (inactive)
11 | COC(=O)C1=C(C)NC(C)=C(C(=O)OC(C)(C)CN(C)CCC(c2ccccc2)c2ccccc2)C1c1cccc([N+](=O)[O-])c1 (stereo unspecified) | -17.9% (inactive)
12 | Cc1ccc(S(=O)(=O)NC(=O)NN2CCCCCC2)cc1 | -1.05% (inactive)
13 | c1cc(CN2CCCCC2)cc(OCCCNc2nc3ccccc3s2)c1 | -9.99% (inactive)
14 | O=C(CCNNC(=O)c1ccncc1)NCc1ccccc1 | 27% (inactive)
15 | CN(C)CC/C=C1\c2ccccc2COc2ccccc21 | 0.843% (inactive)
16 | O=C1CC2(CCCC2)CC(=O)N1CCCCN1CCN(c2ncccn2)CC1 | -6.79% (inactive)
17 | CCN(Cc1ccncc1)C(=O)C(CO)c1ccccc1 (stereo unspecified) | -2.58% (inactive)
18 | CN=C(NC#N)NCCSCc1nc[nH]c1C | -5.64% (inactive)
19 | O=c1[nH]c(=O)n([C@H]2C[C@H](O)[C@@H](CO)O2)cc1Br | -3.39% (inactive)
20 | CC(C)NNC(=O)c1ccncc1 | -7.17% (inactive)
21 | CN/C(=C\[N+](=O)[O-])NCCSCc1ccc(CN(C)C)o1 | -10.5% (inactive)
